D1 antagonist – antagonists of human D1 dopamine receptor. HEK293 TREx D1 cells, calcium flux, dopamine EC80; hits give low values. 360,000 compounds, 3.2% hits. AID 504652. P21728. activity change, negative = inhibition, % at 10 µM; in the data active = activity change below about -30%; also: % is scaled to controls: 0 for no effect and ±100 for the full control effect
Target sequence (P21728 whole entry, looked up): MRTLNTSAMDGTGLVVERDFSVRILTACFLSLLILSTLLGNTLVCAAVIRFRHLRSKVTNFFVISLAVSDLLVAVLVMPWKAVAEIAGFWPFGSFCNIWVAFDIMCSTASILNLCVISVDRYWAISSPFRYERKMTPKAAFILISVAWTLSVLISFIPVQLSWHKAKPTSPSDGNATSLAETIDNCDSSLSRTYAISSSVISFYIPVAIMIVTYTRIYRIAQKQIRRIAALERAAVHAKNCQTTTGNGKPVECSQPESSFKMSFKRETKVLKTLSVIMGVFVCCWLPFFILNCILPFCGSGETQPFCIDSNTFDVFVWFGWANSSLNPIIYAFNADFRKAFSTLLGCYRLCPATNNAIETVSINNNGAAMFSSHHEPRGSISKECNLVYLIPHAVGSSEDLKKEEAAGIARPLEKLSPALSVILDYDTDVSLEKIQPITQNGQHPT
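Cells carrying a force-coupled, tetracycline-inducible human D1 receptor report calcium flux. Each well gets a 10 s baseline, compound with 180 s monitoring, then an EC80 dopamine stimulus with a second 180 s kinetic read.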
D1 ag – agonists of human D1 dopamine receptor; AID 504660; HEK293 T-REx D1 cells, calcium flux, agonist mode; 360,000 compounds, 1% hits; activation, % at 2 µM; also: 0% is about no effect
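Agonism was scored from calcium flux recorded over 180 s (1 read/s) after pintool compound addition, following a 10-cycle baseline. Cells were inducible force-coupled HEK293 TREx D1, plated overnight at 30 C and loaded with no-wash calcium dye.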
TRHR PAM – TRH receptor (human) allosteric enhancement; AID 493056; enhancement, % at 2 µM; TRHR cells, fluo-8 calcium fluorescence, EC20 TRH enhancement; 360,000 compounds, 0.66% hits; in the data active = enhancement above about 30%; also: 0% is about no effect
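TRHR-expressing cells loaded with fluo-8 calcium dye were read kinetically (ex 480/em 530) during compound addition, then stimulated with an EC20 of TRH (10 nM final). Enhancement of the Gq-mediated intracellular calcium response was scored.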
TRHR agonist – activates the human TRH receptor; TRHR cells, calcium flux fluo-8, FDSS agonist mode; P34981; activation, % at 2 µM; AID 493084; 360,000 compounds, 0.18% hits; also: 0% is about no effect
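In this calcium-flux screen, cells bearing human TRHR are dye-loaded with fluo-8, baselined for 10 cycles, then exposed to library compounds; positive kinetic calcium responses during the agonist phase mark hits, with TRH as control.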
D1 potentiator – potentiators of human D1 dopamine receptor; P21728; HEK293 TREx D1 cells, calcium flux, dopamine EC20 potentiation; potentiation, % at 10 µM; 360,000 compounds, 0.036% hits; AID 504651; in the data active = potentiation above about 30%; also: 0% is about no effect
GRP78 ERSR act – induces the endoplasmic reticulum stress response in human glioma cells. U87-MG GRP78 promoter luciferase reporter, 16 h. Potency, µM, without a hit: at the highest dose activation, most hits filed as activators. 420,000 compounds, 0.02% hits. AID 602332; active = well fitted activation curve with a large enough effect; also: potency is read from the fitted curve at half-maximal effect; series mostly up to about 76 µM; % of control where 0% means no effect; nearly all actives have a fitted effect of over 35% in size
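Stably transfected U87-MG human glioma cells carrying a GRP78-based luminescent sensor were seeded at 1000 cells/well, pin-dosed with compounds and incubated 16 h. Luciferase reagent was then added, and end-point luminescence was read after 10 min at room temperature.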
Numbers without * were called inactive; x = no result shown. An excerpt weighted towards active compounds, which were near 4% of everything screened. Rule as the data show it, unless noted: active = activation above about 30%; inactive = the rest.

SMILES	D1 antagonist	D1 ag	TRHR PAM	TRHR agonist	D1 potentiator	GRP78 ERSR act
C#CCOCCOCCOCCNc1nc(N2CCN(C(=O)CCCCCCCCCCNC(=O)Cn3cc(CCCCCN)nn3)CC2)nc(N2CCN(C(=O)CCCCCCCCCCNC(=O)[C@@H](CCC(=O)O)n3cc(CCCCCN)nn3)CC2)n1	0	39*	3	0	-9	-3%
CCCCCCn1c(=O)[nH]c2nc3cc(N)ccc3nc2c1=O	-14	451*	31*	130*	16	-1%
CC(C)(C)n1nc(-c2ccc(Cl)cc2)c2c(N)ncnc21	-11	1	2	0	-2	-4%
COc1ccc(C(=O)NCCc2csc(-c3ccc(Cl)cc3)n2)c(OC)c1	11	11	36*	1	-3	-4%
COc1ccc(CNc2ccnc(-c3ccoc3)n2)c(OC)c1	x	x	x	x	x	1%
CC(C)(C)Nc1nc(C(N)=O)nc(N2CCOCC2)n1	-1	4	-2	1	-3	-4%
CN(C(=O)c1cc(S(=O)(=O)N2CCc3ccccc32)cn1C)C1CCCCC1	-54*	3	0	0	1	-3%
CCN1CCN(c2cc(C)c3cc(NC(=O)c4ccc(Br)o4)ccc3n2)CC1	-12	-1	-1	-1	0	3%
Cc1ccc(NC(=O)C2CCCN(S(=O)(=O)c3ccc4[nH]c(=O)ccc4c3)C2)cc1Cl (configuration not stated)	-48*	4	-3	1	-9	0%
Cc1ccn2c(Nc3ccc(C(C)C)cc3)c(-c3ccsc3)nc2c1	-3	0	-3	0	-3	-1%
O=C(COC(=O)c1cc(S(=O)(=O)N2CCCCC2)ccc1N1CCOCC1)c1ccccc1	2	1	0	0	-3	1%
COc1ccc(OC)c(C(C)NC(=O)C(C)Cc2ccccc2)c1 (configuration not stated)	-16	1	6	-1	-2	-2%
O=C(/C=C/c1ccc([N+](=O)[O-])cc1)c1cccs1	0	1	-6	1	2	2%
Cc1[nH]c(C)c(S(=O)(=O)NCc2ccc(Cl)cc2)c1C(=O)N1CCCC1	-9	0	1	0	33*	-4%
O=[N+]([O-])c1cccc(CNCc2ccccc2)c1	-8	4	-14	0	1	-5%
Cc1cccc(C(=O)Nc2c3c(nn2C(C)(C)C)CS(=O)(=O)C3)c1	-1	3	-2	-1	3	-4%
COc1cc([N+](=O)[O-])ccc1N/C=C/C(=O)c1cccs1	-8	42*	16	13	-8	-8%
C/C(=N\NC(=O)c1c(C)nc2ccccn12)c1cccc([N+](=O)[O-])c1	-4	-2	15	-1	-2	3%
CCCCC/C=C\C\C=C/C=C/C=C/[C@@H](SC[C@H](NC(=O)CC[C@H](N)C(=O)O)C(=O)NCC(=O)O)[C@@H](O)CCCC(=O)O	x	x	x	x	x	-4%
Cc1nnnn1/C(=C\c1ccccc1)C(=O)OCC(=O)NC(C)(C)C	20	2	33*	0	-4	-12%
CCOCCCn1cc(C(=O)c2cc(Br)ccc2O)cc(C#N)c1=O	-36*	21	5	0	-10	-4%
Fc1ccccc1Nc1nc(Cl)nc(Cl)n1	1	4	-3	0	-4	-3%
COC(=O)Cc1cc(=O)[nH]c(/N=C(\N)Nc2ccc(C)cc2C)n1	-32*	5	17	0	-9	-3%
CC1=NNC(=O)/C1=C\c1cn(-c2ccccc2)nc1-c1ccc(F)cc1	-54*	2	-18	3	-7	-13%
O=C(Nc1ccc2c(c1)OCO2)C1CCCN1C(=O)Nc1ccccc1F (configuration not stated)	5	0	1	1	0	2%
C=CCn1c(SCCCCCC)nc(O)cc1=O	5	6	-1	2	-3	1%
CCc1ccc(/C=C2\Oc3cc(OS(C)(=O)=O)ccc3C2=O)cc1	-22	3	-3	2	-6	4%
Cn1c(=O)c2nc(SCC(=O)Nc3ccc(Cl)c(Cl)c3)n(C)c2n(C)c1=O	x	-3	-2	0	0	-2%
COc1ccc(-c2c(-c3ccccc3)c(C(=O)C(=O)NCCCN(C)C)n3ccc4cc(OC)c(OC)cc4c23)cc1OC	-47*	1	-4	0	9	-4%

Bioassay records deposited in PubChem by National Center for Advancing Translational Sciences (NCATS).
